Screening results deposited in PubChem by several laboratories.
Only some compounds are listed: those with a hit (about 3.8% of all), similar ones and a draw of the others.
SUMO Mot1 rescue – yeast Mot1-301 growth rescue at high temperature, primary screen, SUMOylation pathway inhibitor project, S. cerevisiae, ATP luminescence, 38.5C | S. cerevisiae Mot1-301 growth rescue; percent above DMSO median, 100 means doubled | growth rescue, % at 18.8 µM | hit rate 1% among 320,000 | AID 2716, 2010;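 active = every valid replicate shows activation above 250% relative to neutral control wells; inactive = the rest, any valid replicate at or below 250%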
MPTP inh – mitochondrial permeability transition pore inhibitors, primary screen, biochemical, isolated mouse mitochondria, absorbance; hit rate 1.4% among 360,000; Ca2+ swelling absorbance, 30 min; AID 602449, 2012; inhibition, % at 10 µM;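 active = inhibition of 50% or more, scaled per plate between neutral and stimulator controls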
aDG glyco up – activators of alpha-DG glycosylation, primary screen, uHTS, Pro5-aDG cells, AlphaScreen; alpha-DG glycosylation AlphaScreen (IIH6); 0% Pro5, 100% B10-LARGE cell signal; activation, % at 10 µM; hit rate 0.22% among 360,000; AID 624168, 2012;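 active = activation of at least 8% versus controls, or a plate z-score of at least 8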;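 also: Pro5 are CHO cells carrying HIG-tagged alpha-DG that lacks glycosylation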
FAS TE block – FAS thioesterase domain inhibitors, primary screen, biochemical, fluorescence intensity, uHTS; Fatty acid synthase (Homo sapiens), P49327; recombinant FAS-TE, OMFH fluorogenic substrate, fluorescence endpoint; inhibition, % at 15 µM; hit rate 0.67% among 360,000; AID 602261, 2012;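 active = compounds whose normalised, plate-corrected inhibition of enzyme fluorescence in the single-dose primary screen is 50% or more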
Cardio protect – cardioprotection against H2O2-induced cell death, primary screen, uHTS, H9c2 cells, ATPLite luminescence | H9c2 cardiomyocytes, H2O2 injury protection, 2 h | protection from H2O2 cell death, % at 20 µM | hit rate 0.63% among 360,000;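 active = compounds giving at least 50% protection of heart cells from peroxide-induced death in the single-dose screen, raw or plate-pattern-corrected value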
Yeast superoxide – reduction of superoxide in aged yeast, primary screen, HTS; S. cerevisiae aged cells, superoxide DHE fluorescence; hits give low values; superoxide response (% of plate mean), % at 10 µM; hit rate 0.18% among 330,000; AID 2690, 2010;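 active = superoxide response under a set limit, about three screen SD below normal, cut at about 65% in these data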;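 also: yeast aged for seven days with compound at 30 °C before DHE staining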
MPTP counter – fluorescence retest of MPTP screen hits in isolated mitochondria, single concentration. shares compounds with MPTP inh. membrane potential, Rhodamine 123 fluorescence. inhibition, % at 10 µM. hit rate 78% among 5,000; in the data active = inhibition above about 22%
MPTP abs DR – mitochondrial permeability transition pore inhibitors, dose response, biochemical, absorbance, uHTS hits; IC50, µM; isolated mitochondria swelling; hit rate 58% among 780; shares compounds with MPTP inh; in the data active = IC50 below about 20 µM
MPTP counter DR – fluorescent counter-screen in isolated mitochondria, dose response, counter-screen for MPTP inhibitor project, biochemical, fluorescence, uHTS hits | isolated mitochondria counterscreen, fluorescence read-out | AID 651564, 2012 | hit rate 49% among 780 | IC50, µM | shares compounds with MPTP inh; in the data active = IC50 below about 80 µM
aDG glyco conf – alpha-DG glycosylation enhancers, retest, confirmation, single concentration, Pro5-aDG cells. shares compounds with aDG glyco up. IIH6 AlphaLISA; scaled to LARGE-overexpressing B10 cells as 100%. activation, % at 10 µM (by protocol). hit rate 17% among 600. AID 651671, 2012;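 active = activation of at least 7% in one or more replicates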;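 also: cells exposed to compound for two days before detection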
Hits are given with their value; 0 = inactive; - = no result shown.

SMILES | SUMO Mot1 rescue | MPTP inh | aDG glyco up | FAS TE block | Cardio protect | Yeast superoxide | MPTP counter | aDG glyco conf | others
Nc1nc(-c2ccccn2)nc(N)c1Cc1c(F)cccc1Cl | 0 | 0 | 8.0 | 0 | 0 | 0 | - | 0
CCCC(=O)c1ccc(N2CCN(C(=O)c3ccccc3Br)CC2)c(F)c1 | 0 | 79.7 | 5.2 | 0 | 0 | 0 | 65.6 | 0
Cc1ccc(C(=O)NNC(=O)C(NC(=O)c2cccc(C)c2)C(C)C)cc1 (stereo not given) | 0 | 0 | 0 | 0 | 0 | 0 | - | -
CCOc1cc(/C=N/NC(=O)c2ccc(N(C)S(=O)(=O)c3ccccc3)cc2)ccc1OC | 0 | 0 | 2.4 | 0 | 0 | 0 | - | 0
CCOC(=O)C1=C(COC(=O)CCc2ccc(F)cc2)NC(=O)NC1C (stereo not given) | 0 | 0 | 0 | 0 | 0 | 0 | - | -
On1onc2c3cc(-c4ccccc4)nc3ccc21 | 0 | 100.8 | 0 | 0 | 0 | 0 | 64.6 | -
CCOC(=O)[C@]12CCCC=C1N(Cc1cccc3ccccc13)C(=O)[C@H](CC(=O)N1CCCCC1)C2 | - | 0 | 0 | 0 | - | - | - | -
CCOC(=O)C1CCCN(S(=O)(=O)c2ccc(S(=O)(=O)N3CCCC3)cc2)C1 (stereo not given) | 0 | 61.5 | 4.5 | 0 | 0 | 0 | 73.6 | 0
CCOc1ccc(S(=O)(=O)N2CCN(c3ccccc3OC)CC2)c2cccnc12 | 0 | 0 | 6.5 | 0 | 0 | 0 | - | 0
Cc1ccccc1S(=O)(=O)N1C[C@H]2[C@H]3C(=O)N(c4ccccc4)C(=O)[C@H]3CC(=O)[C@H]2[C@@H]1c1ccc(Cl)cc1 | - | 0 | 0 | 0 | 0 | - | - | -
Cc1cccc(C)c1NC(=S)NC(C)CCc1ccccc1 (stereo not given) | 0 | 0 | 0 | 0 | 0 | 0 | - | -
O=C1CCc2cc(Br)ccc2O1 | - | 0 | 0 | 0 | 0 | - | - | -
COc1ccccc1/C=N/NC(=S)NCc1ccco1 | 0 | 0 | 0 | 0 | 0 | 0 | - | -
COc1ccc(CCN2C(=O)COc3ccccc3C2C(=O)NC(C)(C)C)cc1OC (stereo not given) | - | 0 | 0 | 0 | - | - | - | -
CC(C)Cn1c(N)c(C(=O)COC(=O)c2ccc(Br)cc2)c(=O)n(C)c1=O | 0 | 0 | 3.4 | 0 | 0 | 0 | - | 1.2
CCOc1ccc(NC(=O)CN(C)C(=O)c2cccc(S(=O)(=O)N3CCN(C)CC3)c2)cc1OCC | - | 0 | 0 | 0 | 0 | - | - | -
COc1cc(C(=O)OCC(=O)N2CCN(S(=O)(=O)c3ccc(C)cc3C)CC2)c([N+](=O)[O-])cc1OC | - | 0 | 0 | 0 | 0 | - | - | -
COc1cccc(CN2CC(C(=O)N(C)Cc3ccnc4ccccc34)CCC2=O)c1 (stereo not given) | 0 | 0 | 0 | 0 | 0 | 0 | - | -
Cc1cccc(N2CCN(C(=O)CSCc3c(C)noc3C)CC2)c1C | 0 | 89.6 | 6.8 | 0 | 0 | 0 | 74.7 | 0
Cc1cncn1CCc1nc2c3ccccc3nc(SCC(=O)Nc3cccc(Cl)c3)n2n1 | 0 | 0 | 8.7 | 0 | 0 | 0 | - | 5.3
O=C(Nc1nnc(C2CC2)s1)C1COc2ccccc2O1 (stereo not given) | 0 | 0 | 0 | 0 | 0 | 0 | - | -
Cc1cccc(N(C(=O)CCC(=O)Nc2cc(C)on2)C(C(=O)NC2CCCC2)c2cccnc2)c1 (stereo not given) | 0 | 0 | 0 | 0 | 0 | 0 | - | -
Cc1csc2ncnc(NCCc3ccccn3)c12 | 0 | 86.9 | 10.4 | 0 | 0 | 0 | 69.5 | 0
CCc1ccc(NC(=O)CCCN2C(=O)C3CC=CCC3C2=O)cc1 (stereo not given) | 0 | 0 | 0 | 0 | 0 | 0 | - | -
O=C(CC[C@H]1O[C@@H](n2cnc3c(NC(=O)c4ccccc4)ncnc32)[C@H](O)[C@@H]1O)NCc1ccc2c(c1)OCO2 | - | 0 | 0 | 0 | 0 | - | - | -
SMILES | SUMO Mot1 rescue | MPTP inh | aDG glyco up | FAS TE block | Cardio protect | Yeast superoxide | MPTP counter | aDG glyco conf | others
CCCCc1c(-c2ccc(OC)c(OC)c2)ncn1CCc1ccccc1OC | - | 0 | 14 | 0 | - | - | - | 0
Nc1nc(Cl)cc(N2CCC(c3cc(-c4ccc(Cl)cc4Cl)n[nH]3)CC2)n1 | 0 | 64 | 11 | 0 | 0 | 0 | 63 | 0
O=C(N/C(=C/c1cccnc1)C(=O)N1CCCCCC1)c1cccc(Br)c1 | 0 | 0 | 0 | 0 | 0 | 0 | - | -
Cc1ccc(NS(=O)(=O)c2ccc(C(=O)NC3CCN(Cc4ccccc4)CC3)cc2)cc1 | 0 | 59.5 | 13.4 | 0 | 0 | 0 | 21.8 | 4.8
CCOC(=O)CCCC(=O)Nc1ncnc2c1C(c1ccccc1)c1c(ccc3ccccc13)O2 (stereo not given) | 0 | 0 | 0 | 0 | 0 | 0 | - | -
Cc1ccc(OCCCCn2ccnc2C)c(C)c1 | 0 | 61 | 3.0 | 0 | 0 | 0 | 27 | 0
Clc1cccc(Cl)c1CNCCCSc1ncccn1 | 0 | 0 | 0 | 0 | 0 | 0 | - | -
Cc1cc(=O)n2[nH]c(NCc3c(F)cccc3Cl)nc2n1 | 0 | 0 | 0 | 0 | 0 | 0 | - | -
NC(Cc1ccc(Cl)cc1)c1csc(NC(=O)Nc2ccccc2)n1 (stereo not given) | - | 0 | 0 | 0 | 0 | - | - | -
FC(F)Oc1ccc(NC(=S)NC23CC4CC(CC(C4)C2)C3)cc1 | 0 | 54 | 2.0 | 0 | 0 | 0 | 95 | 0
CC(C)(C)c1ccccc1OCCCCCNCCO | 0 | 90.0 | 0 | 0 | 0 | 0 | 0 | - | MPTP abs DR=7.88;MPTP counter DR=0
CCc1ccc(Nc2cc(=O)n(C3CCCCC3)c(=O)[nH]2)cc1 | 0 | 63.2 | 6.9 | 0 | 0 | 0 | 106.7 | 0
N/C(=N\OC(=O)COc1ccc(Br)cc1Cl)c1ccccn1 | 0 | 0 | 14.1 | 0 | 0 | 0 | - | 0
CC(=O)/C(=N\Nc1cccc(Cl)c1)Sc1cccc2cccnc12 | 0 | 0 | 0 | 0 | 0 | 0 | - | -
COc1ccc(C(=O)Nc2ccc(Cl)c(S(=O)(=O)Nc3ccccc3OC)c2)cc1 | 0 | 55 | 3.7 | 0 | 0 | 0 | 70 | 0
O=C(CCN1C(=O)c2ccccc2C1=O)NCc1ccc(Cl)cc1 | 0 | 0 | 2.7 | 0 | 0 | 0 | - | 0
COc1cc(CN2CCC(CCC(=O)NC3CC3)CC2)cc(Cl)c1OC | 0 | 0 | 0 | 0 | 0 | 0 | - | -
O=C(NC(=S)NCc1cccnc1)c1cc(Br)ccc1Cl | 0 | 0 | 3.5 | 0 | 0 | 0 | - | 0
Cc1ccccc1Nc1nc(N)nc(COC(=O)c2ccco2)n1 | 0 | 0 | 3.8 | 0 | 0 | 0 | - | 0
